Only some compounds are listed: those with a hit (about 17% of all), similar ones and a draw of the others.
DT40 TDP1 no CPT: qHTS for Inhibitors of human tyrosyl-DNA phosphodiesterase 1 (TDP1): qHTS in cells in absence of CPT; DT40 Tdp1-/- hTDP1 cells, no CPT, ATP luminescence, 48 h; Potency, µM (titrated, usually from 46.2 µM), actives largely listed as inhibitors; actives 15% (n = 420,000); AID 686978, 2013; note: nearly all actives have a fitted effect of over 55% in size
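Chicken DT40 Tdp1-/- cells complemented with human TDP1, screened without camptothecin (DMSO vehicle only), 400 cells/well. Compounds pin-transferred, cells incubated at 37 °C for at least 48 hr. Growth read as ATP-dependent luminescence (CellTiter-Glo, 30 min at RT).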
ClpP mod: qHTS Assay for Activators of ClpP; purified B. subtilis ClpP, FRET peptide cleavage, 20 min; AID 651965, 2013; actives 1.9% (n = 340,000); Potency, µM (doses to about 57.5 µM); active = well fitted falling curve with a large enough effect; inconclusive = small, poorly fitted or top-dose-only effect; inactive = no such curve, though single readings can be large or run the other way; note: the source files actives as falling curves though it sought activators and does not explain the sign; nearly all actives have a fitted effect of over 65% in size
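FRET quenching reversal measured ClpP activation: 10 microg/mL B. subtilis ClpP at pH 8 with the FRET-FV decapeptide, read at 430 nm after 320 nm excitation. The 20-min minus 0-min signal was scaled between DMSO/no-enzyme wells and ADEP (5.8 microM final).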
TDP1 cell CPT: growth inhibition of DT40 Tdp1-/-;hTDP1 cells with camptothecin (screen for TDP1 inhibitors); chicken DT40 Tdp1-/-;hTDP1 cells + 20 nM CPT, ATP luminescence, 48 h; Potency, µM (titrated, usually from 46.2 µM), most hits filed as inhibitors; actives 12% (n = 420,000); AID 686979; note: nearly all actives have a fitted effect of over 55% in size
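Cell growth measured by CellTiter-Glo luminescence after a minimum 48 h, 37 C compound exposure with 20 nM CPT in Tdp1-knockout DT40 cells stably expressing hTDP1, seeded 400/well; qHTS titration format.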
TDP1 block: blocks human tyrosyl-DNA phosphodiesterase 1; AID 485290; Q9NUW8; Potency, µM (doses to about 130 µM), usual class: inhibitors; recombinant TDP1, AlphaScreen DNA substrate cleavage; actives 0.28% (n = 350,000); note: nearly all actives have a fitted effect of over 40% in size
Target sequence (Q9NUW8 whole entry, looked up): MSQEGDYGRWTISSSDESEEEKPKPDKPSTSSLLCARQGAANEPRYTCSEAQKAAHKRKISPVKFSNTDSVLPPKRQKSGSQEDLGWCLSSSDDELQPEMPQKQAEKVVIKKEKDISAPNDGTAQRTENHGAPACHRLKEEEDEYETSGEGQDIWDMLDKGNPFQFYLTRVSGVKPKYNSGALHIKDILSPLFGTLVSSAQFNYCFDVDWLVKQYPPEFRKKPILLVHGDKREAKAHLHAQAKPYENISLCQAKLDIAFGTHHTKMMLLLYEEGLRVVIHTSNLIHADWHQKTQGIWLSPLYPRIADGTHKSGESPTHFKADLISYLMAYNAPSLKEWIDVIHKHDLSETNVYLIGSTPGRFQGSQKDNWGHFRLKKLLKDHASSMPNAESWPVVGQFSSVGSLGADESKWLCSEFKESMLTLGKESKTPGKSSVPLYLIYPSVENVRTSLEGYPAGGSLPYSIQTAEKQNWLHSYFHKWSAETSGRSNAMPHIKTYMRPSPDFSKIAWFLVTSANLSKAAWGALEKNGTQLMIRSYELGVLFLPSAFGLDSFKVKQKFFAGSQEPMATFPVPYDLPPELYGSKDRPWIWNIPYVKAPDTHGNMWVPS
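AlphaScreen read-out: signal falls as enzyme removes the 3' tyrosine-FITC from a 5'-biotinylated DNA oligo (15 nM, 5 min, RT). Enzyme was E. coli-made recombinant Tdp1 at 1 nM, exposed to compound for 15 min beforehand; beads 10 ug/ml, 10 min.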
A number is an active result; – = inactive; ? = inconclusive; · = not tested or not shown; [ ] = dose if it differs, or a comment. Unless noted, calls come from the whole dose curve; as a rule, active = well fitted curve in the direction sought with a large enough effect; inconclusive = small, poorly fitted or top-dose-only effect, or another doubt; inactive = no such curve, though single readings can be large; an effect the other way counts as inactive or inconclusive.

SMILES	DT40 TDP1 no CPT	ClpP mod	TDP1 cell CPT	TDP1 block
CCc1nc2ccccc2n1CCCCOc1cccc(C)c1	23µM	–	?	–
CC(=O)Nc1ccc(/C(C)=N/NC(=O)c2ccncc2)cc1	–	·	–	–
O=[N+]([O-])c1cccc(S(=O)(=O)N2CCCCC2c2cccnc2)c1 (centres undefined)	?	–	21µM	·
CCCC(c1nnnn1CC(=O)OCC)N(Cc1cc2ccc(C)cc2[nH]c1=O)C1CCCC1 (centres undefined)	?	18µM	–	–
COc1ccc(NC(=O)C2Cc3c(-c4ccccc4Oc4ccccc4)ccnc3O2)cn1 (centres undefined)	15µM	–	15µM	·
COC(=O)N1[C@H]2CC[C@@]3(C)C=C(C)O[C@]1(C)C3c1ccccc12	·	·	·	–
CC(C)=CCC/C(C)=C/CO	–	·	–	–
COc1ccc(C2c3c(n(Cc4ccccc4)cnc3=N)Oc3ccc4ccccc4c32)cc1OC (centres undefined)	·	·	·	–
COc1ccc(NS(=O)(=O)c2ccc3[nH]c4c(c3c2)CCCCC4)cc1	23.1µM	–	16.4µM	–
O=C(Cc1n[nH]c(=O)c2ccccc12)Nc1cc(Cl)ccc1-n1cncn1	?	·	–	·
C/C(=N\NC(=O)c1cccc(S(=O)(=O)N2CCCC2)c1)c1cccs1	–	·	?	–
CCOC(=O)c1cnc2ccc(OCC)cc2c1N(C)Cc1ccccc1	23µM	–	?	–
O=C(NCC1CCCO1)C(c1cccs1)N(Cc1cccs1)C(=O)Cn1nnc(-c2cccs2)n1 (centres undefined)	18µM	–	16µM	–
COC(=O)c1ccc(C(=O)OC)c(NC(=O)N2CC3CCCN3c3ccccc32)c1 (centres undefined)	?	?	?	–
Cc1ccc(S(=O)(=O)N(CC(=O)N/N=C/c2cccc(C)c2)c2cccc3cccnc23)cc1	20.6µM	25.1µM	?	–
COc1cc(/C=N/N=C2/SCC(=O)N2c2ccc(O)cc2)ccc1O	21µM	·	9.2µM	–
COc1cccc(/C=N/n2cnc3c(cnn3-c3ccccc3)c2=O)c1	–	–	–	·
Cc1ccc2c(=O)cc(CSc3nnc(-c4ccccc4)n3C)[nH]c2c1C	–	–	–	–
CC1CCN(Cc2c(C(=O)N3CCc4ccccc4C3)nc3ccc(Cl)cn23)CC1	?	–	21µM	–
Cc1nnsc1S(=O)c1ccc(Cl)c(Cl)c1 (centres undefined)	15µM	–	10µM	·
Cc1ccc(C)c(NC(=O)CCc2nc(-c3ccc(C(C)(C)C)cc3)no2)c1	16.4µM	–	23.1µM	–
O=c1[nH]c(C2CCN(S(=O)(=O)c3ccccc3)CC2)nc2c1nnn2Cc1c(F)cccc1Cl	–	·	–	·
O=C(Cn1nc(N2CCN(c3ccccc3)CC2)ccc1=O)NCc1ccccc1F	?	–	–	–
CCOC(=O)N(C)C[C@@H]1OCc2ccccc2-c2c(n(C)c3ccccc23)C(=O)N([C@H](C)CO)C[C@H]1C	?	–	?	·
O=c1[nH]c(NCc2ccco2)nnc1Cc1ccccc1Cl	4.1µM	–	6.5µM	–
SMILES	DT40 TDP1 no CPT	ClpP mod	TDP1 cell CPT	TDP1 block
CSc1ncc(Cl)c(C(=O)Nc2cc(C(F)(F)F)ccc2Cl)n1	–	–	–	–
COc1cc(/C=N/NC(=S)Nc2cccc(S(=O)(=O)N(C)C)c2)ccc1O	18µM	–	?	–
O=[N+]([O-])c1ccc(COc2ccc(CN3CCCC3)cc2)cc1	18µM	–	16µM	·
CC(C)(S)C(=O)N[C@@H](CS)C(=O)O	–	·	–	·
O=S1(=O)CC(N2CCCCC2)CN1C1CCCCC1 (centres undefined)	–	–	–	·
CCOC(=O)N1CCN(C(=O)C[C@@H]2C[C@@]3(C(=O)OC)CC(C)(C)CC=C3N(Cc3cccc4ccccc34)C2=O)CC1	18.4µM	–	16.4µM	·
COc1cc(-c2cccs2)cc(=O)c2c(C)oc(C)c12	23.1µM	–	13µM	–
Oc1cccc(-c2nc(-c3cccs3)c(-c3cccs3)[nH]2)c1	?	25µM	?	–
COc1ccc(S(=O)(=O)Nc2ccc3c(c2)C(=O)N([C@H](C)CO)C[C@H](C)[C@@H](CN(C)C(=O)Nc2ccc(C(F)(F)F)cc2)O3)cc1	–	–	–	–
COc1ccc(C2=NO[C@@H]3C(=O)N(c4cccc(C)c4C)C(=O)[C@H]23)cc1OC	–	–	–	–
COc1ccc2c(c1)C(C)=CC(C)(C)N2S(=O)(=O)c1ccc(NC(C)=O)cc1	2.3µM	·	5.8µM	·
CC1(Cc2ccccc2OC(F)(F)F)C(=O)Nc2ccc(-c3ccsc3)cc21 (centres undefined)	18µM	–	?	·
O=C(Nc1ccc2oc(-c3ccncc3)nc2c1)c1c(F)c(F)c(F)c(F)c1F	1.5µM	?	0.73µM	–
COc1ccccc1-c1cncnc1-n1ccnc1	–	·	–	22.4µM
COC(=O)N1CCc2c(sc(NC(=O)C3COc4ccccc4O3)c2C(N)=O)C1 (centres undefined)	16µM	–	15µM	–
COc1ccc(C2=Nc3ccccc3NC(=O)C2N(Cc2ccc(F)cc2)C(=O)c2ccco2)cc1 (centres undefined)	?	–	?	·
O=C(Nc1ccccc1C(=O)Nc1ccccn1)c1ccc([N+](=O)[O-])cc1	–	32µM	–	–
O=C(c1ccc2c(c1)N(Cc1ccc(Cl)cc1)C(=O)c1ccccc1S2=O)N1CCC(Cc2ccccc2)CC1 (centres undefined)	9.2µM	–	11.6µM	–
COc1ccccc1-c1nn2c(C(F)(F)F)nnc2s1	–	13µM	–	–
CCCCCc1nnc(NC(=O)C2=COCCO2)s1	–	–	–	–
CC(=O)c1ccc(NC(=O)c2ccc(-c3nc(COc4ccc(C)cc4)c(C)o3)cc2)cc1	–	–	–	–
COc1ccc(C(CC(=O)O)NS(=O)(=O)c2ccc3c(c2)N(C(C)=O)CC(C)O3)cc1 (centres undefined)	–	–	–	–
Nc1ccc(O)c2c1C(=O)c1ccccc1C2=O	?	–	?	·
CN1CCN(C(=O)CSc2nc3ccc(NC(=O)c4ccccc4F)cc3s2)CC1	?	–	?	·
Cc1cccc(NC(=O)c2oc3ccccc3c2NC(=O)Cc2coc3ccc(C(C)C)cc23)c1	?	–	?	–
SMILES	DT40 TDP1 no CPT	ClpP mod	TDP1 cell CPT	TDP1 block
CC(C)(C)SCCNC(=O)CN(c1ccc(F)cc1)S(=O)(=O)c1ccccc1	–	·	–	·
COCC(=O)Nc1cc(C(=O)N2CCN(c3ccc(Cl)cn3)CC2)c2c(c1)nc(C1CCC1)n2C	–	·	–[9.04 µM]	·
CC(C)c1ccc(NC2CCCN(C(=O)c3ccsc3)C2)cc1 (centres undefined)	18µM	–	23µM	–
O=C(c1ccccc1)N1CCN(Cc2c[nH]c3ccccc23)CC1	?	–	?	–
Cc1cccc(CN2CCN(C3CN(Cc4cn(Cc5cccc(C(F)(F)F)c5)nn4)S(=O)(=O)C3)CC2)c1 (centres undefined)	21µM	–	?	·
COC(=O)[C@]1(Cc2ccccc2)N[C@H](CN(C)C(=O)c2ccc(F)cc2)[C@@H]2C(=O)N(C)C(=O)[C@@H]21	–	–	–	–
Cc1ccc(C(=O)c2cc([N+](=O)[O-])ccc2N2CCCCC2)c(C)c1	0.65µM	–	1µM	–
S=C(Nc1cccc(Cl)c1Cl)N1CCC2(CC1)OCCO2	–	–	–	–
CCC[C@H]1COCCS(=O)(=O)N1Cc1ccccc1F	–	–	–	·
COc1ccc(OC)c(NC(=O)CSc2cn(CC(=O)N3CCCCCC3)c3ccccc23)c1	21µM	–	?	–
